ClpP mod = qHTS Assay for Activators of ClpP; ATP-dependent Clp protease proteolytic subunit (Bacillus subtilis (strain 168)), P80244; purified B. subtilis ClpP, FRET peptide cleavage, 20 min; Potency, µM (top dose mostly 57.5 µM); 1.9% of 340,000 active; AID 651965, 2013; active = well fitted falling curve with a large enough effect; inconclusive = small, poorly fitted or top-dose-only effect; inactive = no such curve, though single readings can be large or run the other way; note: the source files actives as falling curves though it sought activators and does not explain the sign; nearly all actives have a fitted effect of over 65% in size
Target sequence (P80244 whole entry, looked up): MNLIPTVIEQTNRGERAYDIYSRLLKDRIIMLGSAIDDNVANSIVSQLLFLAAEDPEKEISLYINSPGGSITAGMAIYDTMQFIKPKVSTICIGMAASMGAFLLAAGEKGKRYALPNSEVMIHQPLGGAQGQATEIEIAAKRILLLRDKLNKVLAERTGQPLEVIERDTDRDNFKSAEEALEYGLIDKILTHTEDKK
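Buffer: 100 mM Tris/HCl pH8, 100 mM KCl, 0.05% low protease BSA, 2.5% glycerol, 0.01% Tween-20. ClpP 10 microg/mL final; 20 min RT; delta FRET normalized to ADEP and DMSO controls.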
TDP1 inh = blocks human tyrosyl-DNA phosphodiesterase 1 | recombinant TDP1, AlphaScreen DNA substrate cleavage | 0.28% of 350,000 active | Potency, µM (series often up to 130 µM), most hits filed as inhibitors | AID 485290; note: nearly all actives have a fitted effect of over 40% in size
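E. coli-derived human Tdp1, 1 nM final. Cpd preinc 15 min RT; substrate 15 nM final, 5 min RT; AS bead mix 10 ug/ml final, 10 min RT. Signal loss = tyrosine-FITC cleavage. No-enzyme wells = max signal.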
DT40 TDP1 CPT = growth inhibition of DT40 Tdp1-/-;hTDP1 cells with camptothecin (screen for TDP1 inhibitors) | AID 686979 | chicken DT40 Tdp1-/-;hTDP1 cells + 20 nM CPT, ATP luminescence, 48 h | 12% of 420,000 active | Potency, µM (titrated, usually from 46.2 µM), hits mostly inhibitors; note: nearly all actives have a fitted effect of over 55% in size
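Chicken DT40 Tdp1-/- cells stably complemented with human TDP1 were seeded at 400 cells/well in medium containing 20 nM camptothecin, exposed to pin-transferred compounds, and grown at 37 °C for at least 48 hr. Viability was read as ATP luminescence.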
TDP1 cell noCPT = qHTS for Inhibitors of human tyrosyl-DNA phosphodiesterase 1 (TDP1): qHTS in cells in absence of CPT. Potency, µM (titrated, usually from 46.2 µM), most hits filed as inhibitors. AID 686978, 2013. 15% of 420,000 active. DT40 Tdp1-/- hTDP1 cells, no CPT, ATP luminescence, 48 h; note: nearly all actives have a fitted effect of over 55% in size
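Growth kinetics read by CellTiter-Glo luminescence after ≥48 hr at 37 °C. Cells: DT40 Tdp1-/- stably carrying human TDP1, 400 per well, compound exposure in the absence of CPT (DMSO vehicle).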
Each line names hits and unclear results; the compound was inactive in the other large screens. The list is not random: actives were taken first. Their share in the collection is about 17%. Unless noted, calls come from the whole dose curve; as a rule, active = well fitted curve in the direction sought with a large enough effect; inconclusive = small, poorly fitted or top-dose-only effect, or another doubt; inactive = no such curve, though single readings can be large; an effect the other way counts as inactive or inconclusive.

Cc1ccc(NC(=O)CN(C)S(=O)(=O)c2ccc3c(c2)n(C)c(=O)c(=O)n3C)cc1C	none
O=C(COc1ccccc1)NNc1nc2c(F)cc(F)cc2s1	none
Cc1ccc(C(=O)Nc2ccccc2N2CCCC2)cc1	TDP1 cell noCPT inconclusive (no result: TDP1 inh)
COc1cc2c(cc1NC(=O)c1ccccc1F)CCCC2	DT40 TDP1 CPT inconclusive, TDP1 cell noCPT 20.6µM
Cc1nc2ccccc2n1-c1ccccc1	DT40 TDP1 CPT inconclusive, TDP1 cell noCPT inconclusive
COc1cccc(Cn2c(Cn3c(-c4cnccn4)nc4ccccc43)nc3ccccc32)c1	TDP1 cell noCPT inconclusive (no result: TDP1 inh)
Cc1cccc(C)c1NC(=S)N1CCC(c2ccccc2)C1 (configuration not stated)	TDP1 cell noCPT inconclusive (no result: ClpP mod)
N#Cc1cnn(-c2ccccc2)c1NC(=O)CN1CCN(c2ccccc2)CC1	DT40 TDP1 CPT inconclusive, TDP1 cell noCPT 23µM (no result: ClpP mod)
CC(C)(C)NC(=S)N1CCC2CC1c1cc(-c3ccc4c(c3)OCO4)ccc12 (configuration not stated)	DT40 TDP1 CPT inconclusive, TDP1 cell noCPT inconclusive (no result: TDP1 inh)
COc1ccc(CN2CCOc3ccc(CN4CCC(Oc5cccnc5)CC4)cc3C2)c(F)c1	DT40 TDP1 CPT inconclusive, TDP1 cell noCPT 21µM (no result: ClpP mod, TDP1 inh)
COc1ccc(CSc2nc3ccncc3n2CC(=O)Nc2ccc(C)c(F)c2)cc1	ClpP mod inconclusive
CC(=O)c1cccc(NC(=O)C2Cc3c(-c4cccc(C(C)=O)c4)ccnc3O2)c1 (configuration not stated)	DT40 TDP1 CPT 16.4µM, TDP1 cell noCPT 14.6µM (no result: TDP1 inh)
CCCn1c(N)c(C(=O)CSc2nc(C)cs2)c(=O)n(C)c1=O	DT40 TDP1 CPT inconclusive, TDP1 cell noCPT 11.6µM
O=c1oc2c(F)cc(F)cc2cc1S(=O)(=O)c1ccc(F)cc1	ClpP mod 22.4µM
O=C(Cc1ccc(Br)cc1)Nc1ncc([N+](=O)[O-])s1	DT40 TDP1 CPT inconclusive, TDP1 cell noCPT 13µM
COCCNc1nc2sc3c(c2c(=O)n1Cc1ccco1)CCCCC3	DT40 TDP1 CPT 13µM, TDP1 cell noCPT 16.4µM (no result: ClpP mod)
CCOC(=O)c1ccc(NC(=O)N2CCN(CCc3ccccc3)CC2)cc1	TDP1 cell noCPT inconclusive
Cc1nc(-c2ccccc2)cc(=O)[nH]1	none
CCC(=O)N(C1=C(NC)C(=O)c2ccccc2C1=O)C(C)C	DT40 TDP1 CPT 2.1µM, TDP1 cell noCPT 1.6µM
CC(C)[C@H](NS(=O)(=O)c1ccccc1)C(=O)OCC(=O)N1N=C(c2ccc(Cl)cc2)CC1c1ccco1 (some centres not stated)	DT40 TDP1 CPT 18µM, TDP1 cell noCPT 13µM
C=C(C)CNC(=S)N/N=C/c1c(F)cccc1F	DT40 TDP1 CPT inconclusive, TDP1 cell noCPT 16µM (no result: ClpP mod)
Cc1c(NC(=O)Nc2ccc(F)cc2F)c(=O)n(-c2ccccc2)n1C	none
CCOC(=O)C1=C(COC(=O)c2ccco2)NC(=O)NC1CC (configuration not stated)	none
CC(C)c1ccc(NC(=O)C2(C)Cc3c(-c4ccccc4)ccnc3O2)cc1 (configuration not stated)	DT40 TDP1 CPT 18µM, TDP1 cell noCPT inconclusive (no result: TDP1 inh)
CCC(C)N1CC(O)=C(c2nc3ccccc3[nH]2)C1=N (configuration not stated)	DT40 TDP1 CPT 23µM, TDP1 cell noCPT inconclusive
Cc1ccc(-c2nc(N/N=C/c3cccnc3)c3ccccc3n2)cc1	DT40 TDP1 CPT 23µM, TDP1 cell noCPT 18µM
Cc1ccc(NC(=O)C(=Cc2ccc(C(=O)O)cc2)C(=O)Nc2ccc(C)cc2C)c(C)c1	DT40 TDP1 CPT 5.2µM, TDP1 cell noCPT 2.9µM
CC(=O)N(C(C)=O)n1c(C)nc2sc3c(c2c1=O)CCCC3	none
Cn1cc(S(=O)(=O)N2CCCCC2)cc1C(=O)N1CCN(c2ccc(F)cc2)CC1	DT40 TDP1 CPT inconclusive, TDP1 cell noCPT inconclusive
CCc1nn2c(=O)cc(COC(=O)c3cccc(NC(=O)c4cccs4)c3)nc2s1	DT40 TDP1 CPT inconclusive, TDP1 cell noCPT 15µM
COc1ccc(C(=O)Nc2c(-c3cccs3)c(=O)c3ccccc3n2C)cc1	DT40 TDP1 CPT 23.1µM, TDP1 cell noCPT 20.6µM (no result: ClpP mod)

From PubChem
